From PubChem BioAssay AID1321 (The Scripps Research Institute Molecular Screening Center, 2008)
“And” between values parts separate entries of the source, which are not always exact repeats. Equal entries are not always repeated. About 2,600 (1.2%) of roughly 220,000 compounds were called active.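 The calls were made as follows: active = activation above the mean of all tested compounds plus 3 SD, set per screening run (cut at about 8.8% in these data); inactive = the rest.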 This excerpt belongs to a sample that is enriched for actives. Where a structure was tested more than once in an assay, its records may differ in their call.

Target: Wee1-like protein kinase (Homo sapiens) (UniProt P30291)
Experiment: compounds stabilizing Wee1-luciferase fusion – cell-based, HeLa, Wee1K328M-luciferase, luminescence, primary screen (AID 1321);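 also: cells exposed to compound for 20 h before luminescence read; 0% = DMSO alone and 100% = MG132 at 30 µM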
Details: HeLa Luc-Wee1K328M stability, at 5 µM, stronger effect = higher value, 100% = proteasome inhibitor MG132 effect

Row | SMILES | reporter increase
1 | COc1cc(NC(=O)COc2ccccc2Cl)ccc1NC(=O)C(C)C | 9.65% (active)
2 | CC(=O)N(OCc1ccc(OC(C)C)c(Cl)c1)C(C)=O | 2.11% (inactive)
3 | Fc1ccc(COc2ccc(-c3nnco3)cc2)cc1 | 16.2% (active)
4 | Clc1ccc(CSc2nnc3c(n2)[nH]c2ccccc23)cc1 | 4.2% (inactive)
5 | CCCS(=O)(=O)N1CCCC(C(=O)N2CCN(c3ccccc3)CC2)C1 (stereo not given) | -1.94% (inactive)
6 | Cc1cc(Nc2ccc(N3CCOCC3)cc2)c2cccc(C)c2n1 | 1.6% (inactive)
7 | O=S(=O)(Nc1ccc(Cl)cn1)c1cnc(Cl)c(Br)c1 | -0.3% (inactive)
8 | Cc1ccccc1OCC(=O)Nc1ccc(N2CCN(C(=O)C(C)C)CC2)c(Cl)c1 | -0.59% (inactive)
9 | Cc1cc(C)c2c(n1)nn1c(N3CCN(c4cccc(Cl)c4)CC3)cc(C)nc21 | 14.1% (active)
10 | O=C(Nc1ccccc1)c1cccnc1Nc1ccccc1 | -2.05% (inactive)
11 | O=c1cc(CSc2ccc(Cl)cc2)nc(N2CCOCC2)[nH]1 | 4.27% (inactive)
12 | CCCCCOC(=O)NCCOC(=O)Nc1ccc(C(=O)OCC)cc1 | 3.09% (inactive)
13 | O=C(O)C(NS(=O)(=O)c1cccc2nsnc12)c1ccccc1 (stereo not given) | -0.72% (inactive)
14 | Cc1cc(C)c2nc(NC(=O)C3CCCO3)sc2c1 (stereo not given) | 9.43% (active)
15 | O=C(Nc1nc2ccc(S(=O)(=O)N3CCCC3)cc2s1)C1CCCO1 (stereo not given) | -1.26% (inactive)
16 | O=C1NC(=Nc2ccc(Cl)cc2)SC1Cc1cccc(Cl)c1Cl (stereo not given) | -1.02% (inactive)
17 | CC(C)N(C(=O)c1ccc(-c2ccccc2F)cc1)C(C)C | 1.6% (inactive)
18 | COCc1cc(=O)oc2cc(NS(=O)(=O)c3ccc(C)cc3)ccc12 | 5.18% (inactive)
19 | COc1ccc(-c2noc(CN(C)S(=O)(=O)c3ccc(C)cc3)n2)cc1 | -2.95% (inactive)
20 | CCOC(=O)c1c(C)oc2cc(Br)c(OCC(N)=O)cc12 | 8.52% (inactive)
21 | CCC(=O)Nc1cccc(NC(=O)c2cccnc2)c1 | 14.3% (active)
22 | COc1ccccc1N(C)S(=O)(=O)c1ccc(C(=O)NC2CCCCCC2)cc1 | 1.14% (inactive)
23 | O=C(O)c1ccc(/C=N/Nc2nc(N3CCCCC3)nc(N3CCCCC3)n2)cc1 | -2.82% (inactive)
24 | CCOc1cc2c(Cl)ncnc2c(OCC)c1OCC | -3.14% (inactive)
25 | CC(C)CNC(=O)/C=C/C(=O)O | 31.4% (active) and -2.62% (inactive)

Row | SMILES | reporter increase
26 | CCOC(=O)C1CCN(C(=O)C2CCN(S(=O)(=O)c3c(C)noc3C)CC2)CC1 | -0.61% (inactive)
27 | O=C(Nc1cccc2ncccc12)c1ccc(-c2ccc(Cl)cc2Cl)o1 | 7.64% (inactive)
28 | Cc1ccc(NC(=S)NCc2ccccc2Cl)c(C)c1 | 4.9% (inactive)
29 | Cc1nc(/N=C(\N)NC(=O)NC2CCCCC2)nc2ccccc12 | -1.12% (inactive)
30 | OCCC1CN(Cc2cnc(-c3ccccc3)s2)CCN1CCc1ccccc1 (stereo not given) | 9.46% (active)
31 | Cc1ncn2cc(-c3ccc(Cl)cc3Cl)[nH]c(=O)c12 | -1.11% (inactive)
32 | Cc1cccc(/C(N)=N/OC(=O)c2ccccc2Cl)c1 | 11.3% (active)
33 | O=C(Cc1ccccc1)NCc1ccc(F)cc1 | 0.79% (inactive)
34 | CCCC(=O)Nc1nc2ccc(NC(=O)c3cccnc3)cc2s1 | 3.09% (inactive)
35 | O=[N+]([O-])/C=C1\CCCCCN1 | -2.66% (inactive)
36 | CCOP(=O)(OCC)C(Nc1ccc([N+](=O)[O-])cc1)c1ccc(Cl)cc1 (stereo not given) | 0.66% (inactive)
37 | Cc1ccccc1N(C(=O)Cc1cccs1)C(C(=O)NC1CCCCC1)c1cn(C)nc1C (stereo not given) | 12.1% (active)
38 | CN(C)S(=O)(=O)N1CCN(c2ccc([N+](=O)[O-])cc2)CC1 | 6.3% (inactive)
39 | Cc1ccc(NC(=O)CS(=O)CC(=O)N(c2ccccc2)C(C)C(=O)NC2CCCC2)cc1 (stereo not given) | 10.2% (active)
40 | Cc1ccc(-c2nc(SCC(=O)Nc3ccccc3OC(F)F)c3c(C)c(C(=O)O)sc3n2)cc1 | -1.68% (inactive)
41 | CC(C)CNC(=O)CC(NCC(C)C)C(=O)O (stereo not given) | -0.85% (inactive)
42 | Fc1ccccc1/C=N/n1c(-c2cccnc2)n[nH]c1=S | 0.63% (inactive)
43 | C=CCc1ccc(OCCOc2cccc(/C=N/n3cnnc3)c2)c(OC)c1 | 0.6% (inactive)
44 | O=[N+]([O-])C(=c1ccc2c(c1)N1C3=C(CCCC3)CC3CCCCC31N=2)[N+](=O)[O-] (stereo not given) | -2.36% (inactive)
45 | CC12C(=O)N(c3ccccc3)C(=O)C1C(c1ccccc1)N1CCCN12 (stereo not given) | 1.06% (inactive)
46 | O=C(Cc1cc(=O)[nH][nH]1)N/N=C/c1ccccc1[N+](=O)[O-] | -4.24% (inactive)
47 | O=C(NNc1cc(Cl)cc(Cl)c1)c1c(F)cccc1Cl | 9.07% (active)
48 | Cc1cccc(N(C(=O)Cc2cccs2)C(C(=O)NC2CCCC2)c2ccsc2)c1 (stereo not given) | -1.49% (inactive)
49 | Cc1nnc(SCC(=O)N2CCc3ccccc3C2)s1 | -1.25% (inactive)
50 | O=C(NC1C2CC3CC(C2)CC1C3)c1ccc(N2CCNCC2)c([N+](=O)[O-])c1 (stereo not given) | -0.74% (inactive)

Row | SMILES | reporter increase
51 | C=CCSc1nc(N)cc(=O)[nH]1 | 0.5% (inactive)
52 | Cc1ccc(NC(=O)CCN2CCc3ccccc3C2)cc1 | 0.24% (inactive)
53 | Cc1ccc(S/C(=N\S(=O)(=O)c2ccc(Cl)cc2)c2ccccc2)cc1 | 0.58% (inactive)
54 | Cc1ccccc1NC(=S)NNC(=O)c1cccc(Br)c1 | -1.44% (inactive)
55 | O=C(c1[nH]ncc1-c1ccc(Cl)cc1)C1CO1 (stereo not given) | -0.11% (inactive)
56 | CN1CCc2nc(SC(C(=O)O)c3ccccc3)c(C#N)c(-c3cccs3)c2C1 (stereo not given) | -1.79% (inactive)
57 | CC(=O)NCC(O)c1ccc([N+](=O)[O-])cc1 (stereo not given) | -2.38% (inactive)
58 | CC1(C)CN(c2ccc(-c3ccnc4ncnn34)cc2)C1=O | 9.83% (active)
59 | CN(C)S(=O)(=O)c1cccc(-c2nn(-c3ccccc3)cc2/C=C2\SC(=S)N(CC(=O)O)C2=O)c1 | -2.5% (inactive)
60 | COC(=O)c1sc(NC(=S)NC(=O)c2ccc(C)cc2)nc1C | -0.57% (inactive)
61 | COc1ccc(-c2noc(CSc3ccc(C)cc3)n2)cc1 | 13.7% (active)
62 | Cc1ccc2c(C)c(C(=O)N3CCC(N4CCC(C(=O)NC5CC5)CC4)CC3)oc2c1 | 7.23% (inactive)
63 | CCOC(=O)c1cc(Sc2ccccc2N)cc(C(=O)OCC)n1 | -2.91% (inactive)
64 | Cc1ccc(-c2c[n+](=O)c3c(n2[O-])CCC3)cc1 | -1.07% (inactive)
65 | Cc1ccc(-c2nc3ccccc3[nH]2)cc1N | 0.78% (inactive)
66 | CCOC(=O)C(=O)C1C(=O)Nc2ccccc21 (stereo not given) | -1.16% (inactive)
67 | CC1(c2ccccc2)CC(C)(C)N(C(=O)c2cc([N+](=O)[O-])cc([N+](=O)[O-])c2)c2ccccc21 (stereo not given) | -3.96% (inactive)
68 | CCOC(=O)C1=C(c2ccccc2)NC(=S)NC1c1ccc(Cl)cc1 (stereo not given) | 3.7% (inactive)
69 | Clc1ccc(C[n+]2cc(-c3ccccc3)n3c2CCC3)cc1 | -0.29% (inactive)
70 | CCn1c2ccccc2c2cc(NC(=O)COC(=O)c3ccccc3Br)ccc21 | 1.86% (inactive)
71 | Cc1cccc(NC(=O)CSc2nnc(CCCCCNC(=O)OC(C)(C)C)o2)c1C | -2.16% (inactive)
72 | O=C(NCc1cccs1)c1ccc(Br)o1 | -0.94% (inactive)
73 | O=C(CCCCCN1C(=O)c2cccc3cccc(c23)C1=O)NCc1ccco1 | -0.37% (inactive)
74 | CCOC(=O)c1c(C)oc2ccc(OCC(=O)N(CC)CC)cc12 | -2.85% (inactive)
75 | COc1ccc(NC(=S)NC2CCS(=O)(=O)C2)cc1 (stereo not given) | 4.7% (inactive)

Row | SMILES | reporter increase
76 | CCCCOC(=O)CCCc1ccc([N+](=O)[O-])cc1[N+](=O)[O-] | 12.8% (active)
77 | O=C(COc1ccc([N+](=O)[O-])cc1Cl)Nn1cnnc1 | -0.06% (inactive)
78 | CC(C)(C)n1nnnc1C(c1cccs1)N(Cc1cccnc1)CC1CCCO1 (stereo not given) | 4.79% (inactive)
79 | O=C(c1ccc(=O)oc1)N1CCC(C(O)(c2ccccc2)c2ccccc2)CC1 | 4.74% (inactive)
80 | O=C(Nc1ccc(S(=O)(=O)Nc2nccs2)cc1)c1cccc(S(=O)(=O)N2CCOCC2)c1 | -2.58% (inactive)
81 | Nc1nnc(SCn2nnc3ccccc3c2=O)s1 | -0.04% (inactive)
82 | Cn1c(=O)n(C)c2cc(NS(=O)(=O)c3ccc(F)cc3)ccc21 | 12.5% (active)
83 | COc1ccc(NC(=S)Nc2ccccc2Cl)cn1 | 4.13% (inactive)
84 | Cc1ccc(C(=O)N/N=C\c2cc(Br)c(Br)o2)cn1 | 1.9% (inactive)
85 | COc1ccc(CCN2C(=O)CC(N3CCC(C(N)=O)CC3)C2=O)cc1OC (stereo not given) | -3% (inactive)
86 | O=C(CNC(=O)c1cc2c(s1)CCC2)Nc1ccccc1Br | 5.95% (inactive)
87 | COc1ccc(-c2ccc(OC(=O)NC3CCS(=O)(=O)C3)cc2)cc1 (stereo not given) | 9.29% (active)
88 | CSc1nnnn1-c1c(C)cc(C)cc1C | -0.91% (inactive)
89 | CCOC(=O)c1sc(/N=C/C2=C(O)CC(C)(C)CC2=O)c(C(=O)OCC)c1C | 0.6% (inactive)
90 | Cc1cc(O)c(NC(=O)c2ccc(C)c([N+](=O)[O-])c2)cc1C | 2.32% (inactive)
91 | COc1cc(OC)c(OC)cc1/C=N/Nc1ncnc2c1[nH]c1ccc(C)cc12 | 0.2% (inactive)
92 | CC(C)COC(=O)n1c(=O)oc2ccc(S(=O)(=O)N3CCCCC3)cc21 | -1.87% (inactive)
93 | CCn1c(=O)c([N+](=O)[O-])c(NCc2ccc3c(c2)OCO3)c2ccccc21 | -2.11% (inactive)
94 | CC(OC(=O)c1ccc(NS(=O)(=O)c2ccc3[nH]c(=O)[nH]c3c2)cc1)C(=O)Nc1cccc(Cl)c1Cl (stereo not given) | 24.1% (active)
95 | Cc1ccc2nc3n(c(=O)c2c1)CCC3 | 12.8% (active)
96 | CCN(CC)C(=O)CSC(Nc1cccc(F)c1)=C(C#N)C#N | -3.44% (inactive)
97 | O=C(NCc1ccccc1)c1ccc(CNc2c(N3CCCC3)c(=O)c2=O)cc1 | -2.66% (inactive)
98 | CC1CC(=O)Nc2ccccc2N1S(=O)(=O)c1cccs1 (stereo not given) | 4.07% (inactive)
99 | CC(C)c1ccc(NC(=S)NC2CC3C=CC2C3)cc1 (stereo not given) | 18.5% (active)
100 | COC(=O)CC1=NN(c2nc(C)cc(C)n2)C(=O)C1 | 15.3% (active)
